Of roughly 8,800 targets only a part is listed; those with a hit were picked by preference. About 0.5% of all pairs of compound and target were hits.
Columns and labels:
Assay in all cases: log2 fold change, soluble protein after heating vs DMSO (PISA); higher = thermal stabilisation; K562 lysate, 10 uM; active = over 0.2 and 3.5 SD of the protein, either way, in both replicates (recomputed)
nilotinib = compound: Cc1cn(-c2cc(NC(=O)c3ccc(C)c(Nc4nccc(-c5cccnc5)n4)c3)cc(C(F)(F)F)c2)cn1 [nilotinib]
In short: (§1)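 Pellets of K562 cells were dounce-homogenised in PBS pH 7.4 with 1 mM MgCl2, and the crude extract was held at 1 mg/mL protein for a 30 min treatment with 10 μM compound. Aliquots were heated for 3 min over 48°C-58°C and pooled before NP-40 was added to 0.5% at 4°C. The supernatant from 21,000xg for 90 min was quantified by TMTpro 16plex LC-MS/MS with channel sums equalised. Values are reported from duplicates as log-two fold change in thermal stability relative to solvent controls.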

[1] = compound: Cc1nc(Nc2n[nH]c3c2CN(C(=O)N[C@H](CN(C)C)c2ccccc2)C3(C)C)c2sccc2n1
In short: as §1

dasatinib = compound: Cc1nc(Nc2ncc(C(=O)Nc3c(C)cccc3Cl)s2)cc(N2CCN(CCO)CC2)n1 [dasatinib]
In short: as §1

[2] = compound: Cc1ncc(-c2ccnc(Nc3ccc(S(C)(=O)=O)cc3)n2)n1C(C)C
In short: as §1

[3] = compound: Cn1cc(-c2ccc3c(c2)CCN3C(=O)Cc2cccc(C(F)(F)F)c2)c2c(N)ncnc21
In short: as §1

quisinostat = compound: Cn1cc(CNCC2CCN(c3ncc(C(=O)NO)cn3)CC2)c2ccccc21 [quisinostat]
In short: as §1

tipifarnib = compound: Cn1cncc1[C@@](N)(c1ccc(Cl)cc1)c1ccc2c(c1)c(-c1cccc(Cl)c1)cc(=O)n2C [tipifarnib]
In short: as §1

[4] = compound: NC(=O)Nc1cc(-c2cccc(F)c2)sc1C(=O)N[C@H]1CCCNC1
In short: as §1

[5] = compound: NC(=O)c1cnc(N[C@@H]2CCCC[C@@H]2N)nc1Nc1cccc(-n2nccn2)c1
In short: as §1

[6] = compound: NC1(c2ccc(-c3nc4ccn5c(=O)[nH]nc5c4cc3-c3ccccc3)cc2)CCC1
In short: as §1

Measured: log2 fold change

CDC42EP4 (UniProt Q9H3Q1)
UniProt Q9H3Q1, sequence (Q9H3Q1 whole entry, looked up): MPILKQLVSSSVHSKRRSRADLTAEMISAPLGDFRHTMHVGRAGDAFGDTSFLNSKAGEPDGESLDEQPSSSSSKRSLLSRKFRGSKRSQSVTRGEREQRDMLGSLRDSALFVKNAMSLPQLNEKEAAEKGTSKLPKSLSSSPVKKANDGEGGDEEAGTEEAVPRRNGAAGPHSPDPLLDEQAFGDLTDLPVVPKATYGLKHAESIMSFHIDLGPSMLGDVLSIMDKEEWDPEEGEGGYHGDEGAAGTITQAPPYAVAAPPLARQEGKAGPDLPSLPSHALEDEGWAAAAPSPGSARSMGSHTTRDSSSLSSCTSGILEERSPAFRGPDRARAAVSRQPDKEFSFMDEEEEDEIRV
inactive: nilotinib 0.061 | [1] -0.043 | dasatinib 0.039 | [2] -0.026 | [3] -0.028 | quisinostat -0.045 | tipifarnib 0.006 | [4] -0.02 | [5] -0.025 | [6] 0.02

ATG10 (UniProt Q9H0Y0)
inactive: nilotinib -0.064 | [1] 0.026 | dasatinib 0.043 | [2] -0.16 | [3] -0.068 | quisinostat 0.015 | tipifarnib 0.125 | [4] -0.01 | [6] 0.016

CARD9 (UniProt Q9H257)
inactive: nilotinib 0.047 | [1] -0.037 | dasatinib -0.017 | [2] 0.028 | [3] 0 | quisinostat -0.032 | tipifarnib -0.035 | [4] 0.005 | [5] 0.034 | [6] -0.007

BRD3 (UniProt Q15059)
inactive: nilotinib -0.069 | [1] 0.074 | dasatinib -0.011 | [2] 0.025 | [3] -0.018 | quisinostat 0.013 | tipifarnib 0.013 | [4] 0.066 | [5] -0.024 | [6] -0.185

CEP152 (UniProt O94986)
active: quisinostat -0.413
inactive: nilotinib -0.058 | [1] 0.108 | dasatinib 0.012 | [2] -0.014 | [3] -0.017 | tipifarnib 0.02 | [4] 0.058 | [6] 0.112

CALB2 (UniProt P22676)
inactive: nilotinib 0.098 | [1] -0.085 | dasatinib -0.037 | [2] 0.056 | [3] 0.016 | quisinostat 0.091 | tipifarnib -0.079 | [4] -0.006 | [5] -0.004 | [6] 0.046

CHD4, A0A2R8Y521
inactive: nilotinib -0.125 | [1] -0.088 | dasatinib -0.09 | [2] -0.156 | [3] -0.247 | tipifarnib 0.391 | [5] -0.174

CCDC22 (UniProt O60826)
inactive: nilotinib 0.007 | [1] -0.018 | dasatinib -0.055 | [2] -0.005 | [3] -0.006 | quisinostat -0.006 | tipifarnib 0.012 | [4] 0.041 | [5] 0.025 | [6] -0.017

CCAR2 (UniProt G3V119)
inactive: [5] -0.015

ATG4D (UniProt Q86TL0)
inactive: dasatinib -0.037 | quisinostat -0.085 | [4] 0.084
active: [3] -0.57

ATXN2 (UniProt F8WB06)
inactive: dasatinib -0.074 | [3] -0.053

C18orf25 isoform 2 (UniProt Q96B23)
UniProt Q96B23, sequence (Q96B23 whole entry, looked up): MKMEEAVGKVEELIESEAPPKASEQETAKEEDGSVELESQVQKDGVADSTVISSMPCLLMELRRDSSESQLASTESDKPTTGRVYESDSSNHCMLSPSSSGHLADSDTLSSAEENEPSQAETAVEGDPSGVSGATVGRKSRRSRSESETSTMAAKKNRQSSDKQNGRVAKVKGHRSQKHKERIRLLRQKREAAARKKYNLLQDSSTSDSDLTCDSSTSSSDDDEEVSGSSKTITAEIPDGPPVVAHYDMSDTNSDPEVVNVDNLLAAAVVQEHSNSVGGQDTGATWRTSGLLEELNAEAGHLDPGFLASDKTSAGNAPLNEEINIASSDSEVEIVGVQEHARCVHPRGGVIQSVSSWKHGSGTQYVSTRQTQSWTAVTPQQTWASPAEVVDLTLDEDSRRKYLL
inactive: nilotinib -0.026 | [1] -0.115 | dasatinib -0.025 | [2] -0.291 | [3] -0.056 | tipifarnib 0.076 | [5] 0.01 | [6] -0.071

BTRC (UniProt Q9Y297)
inactive: nilotinib 0.006 | [1] 0.02 | [2] -0.003 | tipifarnib 0.02 | [5] 0.059 | [6] 0.031

BTK isoform 2 (UniProt Q06187)
active: [4] 0.294
inactive: nilotinib 0.016 | [1] -0.002 | [2] 0.015 | [3] -0.005 | quisinostat -0.05 | tipifarnib -0.021 | [5] 0.032 | [6] -0.049

BCORL1 isoform 3 (UniProt Q5H9F3)
inactive: dasatinib 0.039 | [3] -0.09 | quisinostat 0.035 | [4] 0.235 | [6] -0.091

ATF7IP2 (UniProt Q5U623)
active: quisinostat -0.336
inactive: nilotinib -0.003 | [1] 0.008 | [2] -0.089 | tipifarnib -0.064 | [4] 0.001 | [5] 0.036 | [6] -0.127

ATE1 (UniProt O95260)
inactive: quisinostat 0.019 | [4] -0.093 | [5] 0.026

ATPSCKMT (UniProt Q6P4H8)
inactive: dasatinib 0.052 | [3] -0.021 | quisinostat 0.018 | [4] 0.001

BMT2 (UniProt Q1RMZ1)
active: [1] -0.923
inactive: nilotinib 0.172 | [2] 0.134 | tipifarnib 0

ATXN2 (UniProt F8WB05)
inactive: dasatinib 0.035 | [3] -0.058 | quisinostat -0.208 | [4] -0.025 | [5] 0.025 | [6] -0.394

C16orf70 (UniProt Q9BSU1)
inactive: dasatinib 0.042 | [3] -0.091 | quisinostat 0.036 | [4] -0.005 | [5] -0.001 | [6] 0.009

CDKN1B (UniProt P46527)
inactive: dasatinib 0.021 | [3] 0.034 | [4] -0.122 | [5] -0.035 | [6] 0.045
active: quisinostat 0.393

AUH (UniProt Q13825)
inactive: dasatinib -0.274 | [3] 0.14 | quisinostat -0.002 | [4] -0.018 | [5] 0.193 | [6] -0.066

CDKL5 (UniProt O76039)
inactive: dasatinib -0.095 | [3] 0.188 | quisinostat -0.283 | [4] -0.002 | [5] 0.069

CAPNS1 (UniProt U3KPR7)
inactive: nilotinib -0.166 | [1] -0.416 | [2] 0.226 | tipifarnib 0.161 | [5] -0.214

BRAF (UniProt P15056)
inactive: [1] 0.011 | [2] -0.043 | [3] 0.002 | quisinostat -0.173 | tipifarnib -0.006 | [4] 0.018 | [5] 0.007

CAD (UniProt H7BZB3)
active: [6] 0.551

C8orf37 (UniProt Q96NL8)
UniProt Q96NL8, sequence (Q96NL8 whole entry, looked up): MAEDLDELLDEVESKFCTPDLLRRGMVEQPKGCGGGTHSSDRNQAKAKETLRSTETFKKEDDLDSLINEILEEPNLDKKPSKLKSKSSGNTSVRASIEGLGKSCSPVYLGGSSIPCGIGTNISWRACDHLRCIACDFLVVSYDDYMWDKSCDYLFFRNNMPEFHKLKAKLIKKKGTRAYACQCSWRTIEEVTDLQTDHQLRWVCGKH
inactive: dasatinib 0.083 | [3] 0.056 | quisinostat 0.004 | [4] -0.01 | [5] 0.298 | [6] 0.029

C3AR1 (UniProt Q16581)
inactive: nilotinib -0.026 | [1] 0.286 | [2] -0.111 | quisinostat 0.065 | tipifarnib -0.036 | [4] -0.033

CDK2 (UniProt P24941)
inactive: nilotinib -0.01 | dasatinib 0.018 | [3] 0.01 | quisinostat -0.077 | tipifarnib 0.011 | [4] 0.005 | [5] 0.067 | [6] -0.012

CARHSP1 (UniProt H3BNU9)
inactive: nilotinib -0.196 | [1] 0.149 | [2] 0.238 | tipifarnib 0.108 | [5] -0.059

C6orf120 (UniProt Q7Z4R8)
UniProt Q7Z4R8, sequence (Q7Z4R8 whole entry, looked up): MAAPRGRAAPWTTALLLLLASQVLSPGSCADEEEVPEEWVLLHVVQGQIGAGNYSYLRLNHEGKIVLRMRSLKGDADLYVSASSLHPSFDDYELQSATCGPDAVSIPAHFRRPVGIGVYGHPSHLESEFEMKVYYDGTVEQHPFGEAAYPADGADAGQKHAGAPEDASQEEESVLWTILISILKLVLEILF
inactive: dasatinib -0.007 | [3] 0.147 | [5] 0.017 | [6] 0.041

CANX (UniProt D6RHJ3)
inactive: nilotinib -0.055 | [1] 0.129 | [2] 0.191 | tipifarnib 0.126 | [5] -0.103

CAPNS1 (UniProt K7ES78)
inactive: dasatinib -0.027 | [3] -0.006 | quisinostat 0.247 | [4] -0.002 | [5] 0.053 | [6] -0.099

BICRA (UniProt Q9NZM4)
inactive: dasatinib 0.088 | [3] -0.1 | quisinostat 0.037 | [4] -0.004 | [5] 0.054 | [6] -0.382

CEP128 (UniProt Q6ZU80)
inactive: dasatinib -0.168 | [3] 0.041

CACUL1 (UniProt Q86Y37)
inactive: dasatinib -0.094 | [3] 0.157 | quisinostat 0.025 | [4] 0.102 | [5] -0.1 | [6] -0.028

C8orf88 (UniProt P0DMB2)
UniProt P0DMB2, sequence (P0DMB2 whole entry, looked up): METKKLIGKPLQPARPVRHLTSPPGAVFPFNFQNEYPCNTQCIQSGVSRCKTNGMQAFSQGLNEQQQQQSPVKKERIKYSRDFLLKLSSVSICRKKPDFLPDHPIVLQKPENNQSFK
inactive: dasatinib 0.07 | [3] -0.134 | quisinostat -0.042 | [4] -0.011 | [6] 0.084

CEP295 isoform 3 (UniProt Q9C0D2)
UniProt Q9C0D2, sequence (Q9C0D2 whole entry, looked up): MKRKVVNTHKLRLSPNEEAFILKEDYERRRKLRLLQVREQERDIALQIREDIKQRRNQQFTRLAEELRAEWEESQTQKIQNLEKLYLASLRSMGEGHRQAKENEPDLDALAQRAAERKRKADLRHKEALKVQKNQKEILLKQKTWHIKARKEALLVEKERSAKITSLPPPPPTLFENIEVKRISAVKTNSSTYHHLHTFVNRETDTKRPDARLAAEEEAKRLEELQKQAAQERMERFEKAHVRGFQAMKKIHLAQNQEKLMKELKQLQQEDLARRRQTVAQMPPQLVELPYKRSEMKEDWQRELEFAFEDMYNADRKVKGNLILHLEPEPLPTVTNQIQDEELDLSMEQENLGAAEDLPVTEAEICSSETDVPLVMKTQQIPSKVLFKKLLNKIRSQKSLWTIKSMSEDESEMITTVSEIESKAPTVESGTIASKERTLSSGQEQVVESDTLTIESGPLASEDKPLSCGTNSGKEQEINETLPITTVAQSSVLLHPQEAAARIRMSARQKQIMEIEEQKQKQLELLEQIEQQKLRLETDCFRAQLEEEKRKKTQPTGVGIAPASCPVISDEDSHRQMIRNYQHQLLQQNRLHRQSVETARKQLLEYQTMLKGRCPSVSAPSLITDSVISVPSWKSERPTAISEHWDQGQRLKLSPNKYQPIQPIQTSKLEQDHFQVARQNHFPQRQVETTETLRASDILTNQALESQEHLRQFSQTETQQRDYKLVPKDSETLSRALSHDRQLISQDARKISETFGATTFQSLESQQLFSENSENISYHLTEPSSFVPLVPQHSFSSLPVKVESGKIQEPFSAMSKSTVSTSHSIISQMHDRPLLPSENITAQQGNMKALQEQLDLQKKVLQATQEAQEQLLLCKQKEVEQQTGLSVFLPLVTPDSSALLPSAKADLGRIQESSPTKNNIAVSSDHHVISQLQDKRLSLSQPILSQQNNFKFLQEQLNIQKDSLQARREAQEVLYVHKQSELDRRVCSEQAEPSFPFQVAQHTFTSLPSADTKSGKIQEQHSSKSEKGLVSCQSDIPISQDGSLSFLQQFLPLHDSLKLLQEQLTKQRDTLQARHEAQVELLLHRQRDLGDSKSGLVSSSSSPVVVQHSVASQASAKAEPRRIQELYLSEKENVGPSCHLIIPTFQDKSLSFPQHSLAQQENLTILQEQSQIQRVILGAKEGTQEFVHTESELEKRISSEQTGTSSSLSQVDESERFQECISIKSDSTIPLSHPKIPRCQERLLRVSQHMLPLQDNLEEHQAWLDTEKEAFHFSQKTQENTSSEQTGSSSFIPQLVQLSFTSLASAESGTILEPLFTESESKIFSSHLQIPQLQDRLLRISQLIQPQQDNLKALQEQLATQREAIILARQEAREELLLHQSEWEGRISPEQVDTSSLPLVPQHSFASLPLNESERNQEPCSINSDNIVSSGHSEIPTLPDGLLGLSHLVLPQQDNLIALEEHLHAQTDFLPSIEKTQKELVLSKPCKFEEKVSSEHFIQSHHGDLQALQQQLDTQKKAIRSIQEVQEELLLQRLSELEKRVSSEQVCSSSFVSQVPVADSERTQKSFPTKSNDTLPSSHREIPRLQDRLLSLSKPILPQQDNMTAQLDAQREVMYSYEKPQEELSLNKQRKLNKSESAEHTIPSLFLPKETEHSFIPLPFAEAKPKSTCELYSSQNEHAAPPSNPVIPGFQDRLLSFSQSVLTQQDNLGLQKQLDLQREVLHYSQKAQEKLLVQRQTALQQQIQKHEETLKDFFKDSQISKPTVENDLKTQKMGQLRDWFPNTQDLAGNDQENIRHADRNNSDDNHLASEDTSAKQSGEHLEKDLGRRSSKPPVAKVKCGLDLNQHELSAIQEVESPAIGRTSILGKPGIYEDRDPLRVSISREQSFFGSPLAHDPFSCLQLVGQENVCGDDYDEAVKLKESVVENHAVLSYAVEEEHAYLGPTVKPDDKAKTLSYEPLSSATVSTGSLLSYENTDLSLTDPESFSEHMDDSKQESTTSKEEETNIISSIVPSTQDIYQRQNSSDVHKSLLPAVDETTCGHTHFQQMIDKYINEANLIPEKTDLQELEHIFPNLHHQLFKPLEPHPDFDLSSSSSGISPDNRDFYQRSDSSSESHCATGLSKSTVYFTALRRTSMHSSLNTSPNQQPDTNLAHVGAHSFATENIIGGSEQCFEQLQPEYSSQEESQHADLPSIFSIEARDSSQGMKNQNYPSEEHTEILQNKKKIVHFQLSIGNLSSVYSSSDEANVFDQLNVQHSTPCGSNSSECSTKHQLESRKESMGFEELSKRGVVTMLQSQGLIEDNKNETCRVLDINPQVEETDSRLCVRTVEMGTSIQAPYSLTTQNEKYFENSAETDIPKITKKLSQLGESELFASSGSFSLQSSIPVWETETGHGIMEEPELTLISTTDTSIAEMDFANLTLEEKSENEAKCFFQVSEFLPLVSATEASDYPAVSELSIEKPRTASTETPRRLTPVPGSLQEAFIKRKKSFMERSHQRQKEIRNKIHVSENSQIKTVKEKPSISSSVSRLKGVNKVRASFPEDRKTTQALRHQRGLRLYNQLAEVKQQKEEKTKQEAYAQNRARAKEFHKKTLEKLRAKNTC
inactive: nilotinib 0.016 | [1] 0.046 | [2] 0.006 | quisinostat 0.017 | tipifarnib 0.062 | [4] -0.038 | [5] 0.14 | [6] 0.046

B3GALT6 (UniProt Q96L58)
inactive: dasatinib -0.148 | [3] 0.233 | quisinostat -0.086 | [4] 0.137 | [6] -0.174

CCP110 (UniProt O43303)
UniProt O43303, sequence (O43303 whole entry, looked up): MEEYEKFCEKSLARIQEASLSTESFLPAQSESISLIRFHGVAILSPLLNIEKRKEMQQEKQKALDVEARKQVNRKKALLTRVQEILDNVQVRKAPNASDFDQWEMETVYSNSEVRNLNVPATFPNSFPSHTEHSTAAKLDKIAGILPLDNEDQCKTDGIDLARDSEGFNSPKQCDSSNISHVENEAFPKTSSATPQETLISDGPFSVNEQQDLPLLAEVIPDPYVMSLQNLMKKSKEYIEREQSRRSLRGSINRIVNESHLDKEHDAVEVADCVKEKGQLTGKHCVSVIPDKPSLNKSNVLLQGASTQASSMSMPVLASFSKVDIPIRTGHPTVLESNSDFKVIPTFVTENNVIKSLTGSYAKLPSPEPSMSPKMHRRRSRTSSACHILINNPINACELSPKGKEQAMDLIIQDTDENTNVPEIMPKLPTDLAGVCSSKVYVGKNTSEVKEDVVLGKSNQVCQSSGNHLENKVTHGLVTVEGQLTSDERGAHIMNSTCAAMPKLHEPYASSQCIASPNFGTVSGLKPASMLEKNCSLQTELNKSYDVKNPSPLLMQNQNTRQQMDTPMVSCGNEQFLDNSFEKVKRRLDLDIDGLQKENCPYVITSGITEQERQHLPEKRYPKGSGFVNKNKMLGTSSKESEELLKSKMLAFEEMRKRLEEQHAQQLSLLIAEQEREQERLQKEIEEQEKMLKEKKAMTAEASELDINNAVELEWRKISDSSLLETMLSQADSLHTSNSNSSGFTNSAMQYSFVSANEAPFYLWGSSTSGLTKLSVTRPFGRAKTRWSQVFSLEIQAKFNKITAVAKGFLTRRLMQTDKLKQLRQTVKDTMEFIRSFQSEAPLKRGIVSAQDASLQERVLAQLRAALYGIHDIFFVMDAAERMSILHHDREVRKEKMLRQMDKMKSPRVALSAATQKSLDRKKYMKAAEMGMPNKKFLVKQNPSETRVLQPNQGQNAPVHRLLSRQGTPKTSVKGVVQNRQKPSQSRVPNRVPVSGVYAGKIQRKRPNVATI
inactive: dasatinib 0.063 | [3] -0.01 | quisinostat -0.062 | [4] 0.107 | [6] 0.055

CENPV (UniProt Q7Z7K6)
inactive: [1] -0.184 | [2] 0.816 | quisinostat 0.038 | tipifarnib 0.08 | [4] -0.077
active: nilotinib 1.5

CDC14A isoform 2 (UniProt Q9UNH5)
inactive: nilotinib -0.076 | [1] 0.07 | [2] -0.001 | quisinostat -0.174 | tipifarnib -0.019 | [4] 0.083 | [5] 0.101

CDAN1 (UniProt H3BPZ6)
inactive: quisinostat 0.093 | [4] 0.056

CCDC130 (UniProt P13994)
inactive: quisinostat -0.583 | [4] -0.183 | [6] 0.259

CDCA8 (UniProt Q53HL2)
inactive: nilotinib 0.03 | [1] -0.002 | dasatinib 0.012 | [2] -0.277 | [3] -0.011 | tipifarnib 0.046 | [6] -0.051

CCDC85B (UniProt Q15834)
inactive: dasatinib 0.066 | [3] -0.034 | quisinostat 0.086 | [4] 0.044 | [5] -0.225 | [6] 0.188

From the supplement of paper PMC10849652
